# TWEAK Fn14 block: inhibitors of TWEAK-Fn14 interaction signaling | inhibition, % at 10 µM | 2% of 360,000 active | AID 1159606 | TWEAK-stimulated Fn14 reporter cells, luciferase luminescence, 8 h; in the data active means inhibition above about 50%
# EWS-Fli inh: inhibitors of EWS/Fli oncoprotein transcriptional activity; 0.67% of 350,000 active; AID 651661; A673 NR0B1-luciferase reporter, viability-normalised; inhibition, % at 12.6 µM;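 active means mean inhibition of at least 50% after viability correction, with every replicate also passing that limit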;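 further: firefly luciferase signal divided by Alamar Blue viability fluorescence both relative to DMSO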
# LGR2 antag: inhibitors of bursicon-induced Drosophila LGR2 receptor cAMP signaling | HEK293 LGR2, CRE-luciferase, bursicon-stimulated, 4 h | 0.35% of 380,000 active | inhibition, % at 9.99 µM;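 active means drop in luminescence signal, shown as inhibition above about 50% in the replicate tests, limit read from the data, passing the limit was not always enough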;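 further: agonist challenge used bursicon conditioned medium at about half maximal strength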
# LMP1 NFkB inh: Epstein-Barr LMP1 NF-kappaB reporter inhibition | LMP1-induced NF-kappaB luciferase reporter cells, luminescence | inhibition, % at 12.5 µM | 0.69% of 350,000 active | AID 504558; in the data active means inhibition above about 41%;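 further: 0% = neutral control wells and 100% = reference inhibitor control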
# TROY NFkB inh: inhibitors of TROY-dependent NF-kB signaling. Q293 LMP1-TROYcd NF-kB luciferase reporter, 4 h. inhibition, % at 10 µM. 0.98% of 360,000 active. AID 1347056;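 active means compounds whose plate-normalised and pattern-corrected inhibition of the luciferase reporter signal at the single screening dose is 50% or more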
# Numbers without * were called inactive; ? = inconclusive; . = not tested or not shown. Rows were chosen to be rich in hits. Some 2.6% of all compounds tested hit in one or more screens of this group.
SMILES,TWEAK Fn14 block,EWS-Fli inh,LGR2 antag,LMP1 NFkB inh,TROY NFkB inh
COc1cccc(S(=O)(=O)N[C@H]2C=C[C@@H](CC(=O)NC3CCC3)O[C@H]2CO)c1,.,-2,-3,.,.
COc1ccc(NC(=O)N(C)C[C@@H]2OCCCC[C@@H](C)Oc3ccc(NS(C)(=O)=O)cc3C(=O)N([C@H](C)CO)C[C@@H]2C)cc1,.,-1,12,.,.
CC(=O)Nc1ccc(NC(=O)CSc2nnc(-c3ccc4c(c3)OCO4)o2)cc1,-23,-52,3,-5,5
COc1cc(OC)cc(C(=O)OCC(=O)c2cc(C)n(CC3CCCO3)c2C)c1 (configuration not stated),-5,-3,-48,1,-9
Cc1ccc(C(=O)/C=C/c2ccc3c(c2)OCO3)o1,2,-88,-56,-2,-64
O=C1CC(c2ccc(F)cc2)Cc2nc(N3CCN(c4ccccc4)CC3)ncc21 (configuration not stated),45,.,-28,0,-2
COC(=O)CCN1CCc2cc(N=Nc3ccc([N+](=O)[O-])cc3)ccc21,30,-89,-81,9,53*
Cc1noc(C)c1C(=O)N1CCCC(C(=O)c2ccc(Cl)cc2)C1 (configuration not stated),6,1,16,-4,-14
COc1ccc(S(=O)(=O)N(C)C[C@H]2Oc3ccc(NC(=O)CCCN(C)C)cc3CC(=O)N([C@H](C)CO)C[C@H]2C)cc1,.,18,-14,.,.
CN1C(=O)c2cc(NC(=O)Nc3cccc(Cl)c3)ccc2OC[C@@H]2O[C@H](CC(=O)NCCc3ccncc3)CC[C@H]21,.,-8,-1,.,.
Cc1cccc(Nc2nc(N)c([N+](=O)[O-])c(N3CCCC(C)C3)n2)c1 (configuration not stated),64*,.,4,10,36
O=C(c1ccccc1)C1OC1C(=O)c1ccccc1 (configuration not stated),70*,1,7,29,-63
CCOc1cc(CNc2ccc3c(c2)CCC3)ccc1O,49,.,.,-18,50*
CCOc1cc(Br)cc(/C=N/NC(=O)c2cccnc2)c1O,-3,3,24,68*,-15
C[C@@H]1CN([C@H](C)CO)C(=O)c2cc(NS(=O)(=O)c3ccccc3)ccc2O[C@@H]1CN(C)Cc1ccccc1,.,-8,8,.,.
Cc1cc(C)c2sc(NC(=O)C3CC3)nc2c1,25,-38,.,48*,-32
COc1ccc2c3c(n(C)c2c1)[C@H](CO)N(Cc1ccc(Cl)cc1)CC31CCN(CC2CC2)CC1,.,8,11,.,.
COc1ccc(-n2c(CCC(=O)O)ccc2-c2ccc(F)cc2)c(OC)c1,30,12,-17,-1,51*
CNC[C@@H]1Oc2ccc(NC(=O)C3CC3)cc2CC(=O)N([C@@H](C)CO)C[C@H]1C,.,-8,1,.,.
CO[C@@H]1CN(C)C(=O)c2ccc(NS(=O)(=O)c3ccc(Cl)cc3)cc2OC[C@H](C)N(C)C[C@H]1C,.,-2,-4,.,.
O[C@@H]1CN(CC2CCCCC2)[C@@H](c2ccccc2)C[C@H]1n1cc(C2CC2)nn1,4,7,18,-4,-3
COc1cc(SC)ccc1C(=O)Nc1ccccn1,56*,14,5,28,-7
COc1cc(/C=N/NC(=O)c2ccc(COc3cc(C)ccc3C(C)C)cc2)cc(OC)c1O,33,.,-40,20,9
O=C(O)c1ccc(S(=O)(=O)/N=C2\C=C(Nc3ccccc3F)C(=O)c3ccccc32)cc1,96*,?,101*,-14,49
CCCNC(=O)Nc1ccc2c(c1)OC[C@H](C)N(Cc1ccccn1)C[C@H](C)[C@H](OC)CN(C)C2=O,.,8,5,.,.
CS(=O)(=O)n1nc(OC(=O)c2cccc3ccccc23)cc1N,56*,.,.,-30,40
COC(CNC(=O)c1ccc(N2CCC3(CC2)OCCO3)c([N+](=O)[O-])c1)OC,1,-40,.,51*,-1
CN(C)c1ccc(N=Nc2ccc3ncccc3c2)cc1,52*,10,62*,-63,19
O=C(Nc1ccc(Oc2ccccc2)cc1)c1ccc2sc([C@H]3C[C@H](O)[C@@H](CO)O3)nc2c1,95*,-6,25,.,52*
O=C(c1ccccc1)c1c2c(cc3sc4ccccc4[n+]13)-c1cccc3cccc-2c13,60*,.,48,-15,40
